# L3MBTL1 block: inhibitors of human L3MBTL1 | Q9Y468 | AlphaScreen L3MBTL1–H3K9me1 peptide binding | Potency, µM (top dose mostly 57.1 µM), for inactives: at the top dose activity, negative = inhibition, actives largely listed as inhibitors | hit rate 0.66% among 230,000 | AID 485360; also: % is scaled to controls: 0 for no effect and ±100 for the full control effect; nearly all actives have a fitted effect of over 60% in size
#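 Read-out is AlphaScreen signal from streptavidin donor and nickel chelate acceptor beads (10 ug/mL final each) bridging L3MBTL1 (50 nM) and biotinylated K9-monomethylated H3(1-15) peptide (75 nM), after 30 min compound exposure at room temperature.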
# JMJD2A Tudor inh: inhibitors of human JMJD2A Tudor domain; O75164; AlphaScreen JMJD2A-Tudor / H3K4me3 peptide binding; Potency, µM (titrated, usually from 114 µM), without a hit: at the highest dose activity change, negative = inhibition, most hits filed as inhibitors; hit rate 4.4% among 390,000; also: % is scaled to controls: 0 for no effect and ±100 for the full control effect; nearly all actives have a fitted effect of over 50% in size
# Sfp PPTase inh: Sfp phosphopantetheinyl transferase inhibition. Q9F4F7. Biochemical Sfp PPTase activity, qHTS. Potency, µM, without a hit: largest response in the series, negative = inhibition, usual class: inhibitors. hit rate 3.5% among 310,000. AID 1490;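 also: the enzyme is Sfp with the accession as filed and its product quenches rhodamine fluorescence; 0% = enzyme reaction without inhibitor and -100% = no enzyme wells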
#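 Sfp 15 nM + cpd, 15 min RT; start w/ rhodamine-CoA 5 uM, BHQ-2-YbbR 12.5 uM (final); 50 mM Hepes pH 7.6, 10 mM MgCl2, 0.01% NP-40, 0.01% BSA; read 525/598 nm at 0 and 30 min.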
# BAZ2B block: inhibitors of human BAZ2B bromodomain | hit rate 4.4% among 360,000 | Potency, µM (highest dose often 114 µM), for the others: at the top dose activity change, negative = inhibition, most hits filed as inhibitors | AlphaScreen BAZ2B-H3K14Ac peptide displacement | Q9UIF8; also: % is scaled to controls: 0 for no effect and ±100 for the full control effect; nearly all actives have a fitted effect of over 60% in size
#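 BAZ2B (50 nM) with biotin-H3(5-23)K14Ac peptide (50 nM) in PBS pH 7.4, 0.01% Tween-20, preformed 30 min, then compound 30 min at room temperature; top concentration 110uM. AlphaScreen streptavidin donor/nickel chelate acceptor beads (10 ug/mL final), 20 min dark, signal read.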
# HP1b binding inh: blocks HP1-beta chromodomain binding to methylated histone tails. P83916. AlphaScreen HP1-beta / biotin-H3K9me3 peptide binding. Potency, µM (doses to about 114 µM), without a hit: at the top dose activity change, negative = inhibition, usual class: inhibitors. hit rate 0.56% among 390,000. AID 540317; also: nearly all actives have a fitted effect of over 70% in size
# Target sequence (P83916 whole entry, looked up): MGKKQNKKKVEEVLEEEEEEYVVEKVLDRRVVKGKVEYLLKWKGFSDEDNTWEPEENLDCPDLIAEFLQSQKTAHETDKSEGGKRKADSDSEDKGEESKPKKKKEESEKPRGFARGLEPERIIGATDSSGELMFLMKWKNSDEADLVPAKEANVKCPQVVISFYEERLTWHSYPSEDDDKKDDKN
#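 Compound inhibition of the preformed complex between 50 nM HP1-beta and 50 nM biotinylated H3K9me3 peptide was read by AlphaScreen. Buffer was PBS pH 7.4 with 0.01% Tween-20. Incubations ran 30 min at room temperature, with 10 ug/mL donor/acceptor beads.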
# G9a inh: blocks human histone lysine methyltransferase G9a; Q96KQ7; AID 504332; Potency, µM (top dose mostly 102 µM), without a hit: at the top dose activity, negative = inhibition, actives largely listed as inhibitors; hit rate 8.8% among 350,000; G9a H3K9 monomethylation, AlphaScreen, 2 h; also: % is scaled to controls: 0 for no effect and ±100 for the full control effect; nearly all actives have a fitted effect of over 75% in size
# Target sequence (Q96KQ7 913-1193 limits assumed): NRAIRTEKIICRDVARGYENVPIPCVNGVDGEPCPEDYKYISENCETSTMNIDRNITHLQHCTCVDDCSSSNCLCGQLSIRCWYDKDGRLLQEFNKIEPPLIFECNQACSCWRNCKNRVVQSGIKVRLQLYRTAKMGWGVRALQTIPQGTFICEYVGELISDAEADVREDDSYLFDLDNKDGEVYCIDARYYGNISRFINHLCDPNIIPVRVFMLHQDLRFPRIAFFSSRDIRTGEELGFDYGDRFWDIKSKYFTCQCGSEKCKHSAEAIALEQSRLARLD
#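 Methyltransferase reactions run at room temperature for 2 h (20 nM enzyme, 500 nM biotin-H3K9 peptide, 20 uM SAM) after a 15 min compound preincubation; product detected by AlphaScreen beads and anti-H3K9me1 antibody.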
# Numbers without * were called inactive; ? = inconclusive; . = not tested or not shown; [ ] = remark or other dose. The list is not random: actives were taken first. Their share in the collection is about 12%. Calls follow the shape of the dose curve; as a rule, active = well fitted curve in the direction sought with a large enough effect; inconclusive = small, poorly fitted or top-dose-only effect, or another doubt; inactive = no such curve, though single readings can be large; an effect the other way counts as inactive or inconclusive. Potency is read from the fitted curve at half-maximal effect.
SMILES,L3MBTL1 block,JMJD2A Tudor inh,Sfp PPTase inh,BAZ2B block,HP1b binding inh,G9a inh
O=[N+]([O-])c1ccc(N2CCCCC2)cc1N1CCOCC1,-7.7%,-18.5%,14.3%,-9.2%[57.1 µM],-1.9%,-13.5%
Cc1sc(NC(=O)C2CSC3(C)CCC(=O)N23)nc1-c1ccccc1 (stereo not given),-4.4%,-32.9%,.,?,-5.5%,50.1µM*
COc1cccc(C(=O)n2nc(-c3cccnc3)nc2NCc2ccc(F)cc2)c1,.,-14.2%,.,1.5%,38.9%,-2.2%[59 µM]
CCCn1c(N)c(N(CCOC)C(=O)c2ccc(F)cc2F)c(=O)[nH]c1=O,.,-10.0%,10.4%,-28.9%,28.8%,-2.3%
Cc1ccc(NC2CCCN(C(=O)CCc3ccncc3)C2)cc1C (stereo not given),.,-11.7%,6.3%,?,16.7%,4.1%
O=C(O)c1ccc(N/N=C/C2=C(N3CCOCC3)C(=C\c3ccccc3)/CC2)cc1,?,?,50.1µM*,50.1µM*,?,.
Cc1ccc(OCCCCN2CCCCC2)cc1,0.6%,-7.3%,16.8%,-30.3%,30.7%,-3.2%[59 µM]
N#Cc1c(-c2ccccc2)[nH]c(=S)[nH]c1=O,.,17.9%,50.1µM*,-20.3%,22.2%,-42.2%[12.7 µM]
CCOc1ccc(NC(=O)c2ccc(F)c(S(=O)(=O)N(CC)Cc3ccccc3)c2)cc1,.,-13.8%,.,2.1%,34.2%,-4.3%[59 µM]
COc1ccc(-c2nc(S(=O)(=O)c3ccc(Cl)cc3)c(N3CCCCCC3)o2)cc1,.,56.2µM*,.,-33.5%,-20.4%,20µM*
COc1cc(/C=C2/C(=O)N(c3ccc(Br)cc3)N=C2C)cc([N+](=O)[O-])c1O,.,.,-11.2%,-33.4%,.,79.4µM*
CCCc1c(C)nc(N2CCN(c3ccccc3F)CC2)[nH]c1=O,0.0%,-7.6%,11.4%,2.8%,27.4%,13.9%
CCOc1ccccc1NC(=O)C(=O)c1cc(C)n(-c2cccc(C)c2C)c1C,.,-18.5%,.,-24.5%,33.5%,-35.5%[59 µM]
Cc1ccc(-n2c(SCC(=O)c3c(N)n(C)c(=O)n(C)c3=O)nc3sc4c(c3c2=O)CCCC4)c(C)c1,-3.4%,-15.5%,56.2µM*,-5.7%,23.5%,?
CCOc1ccc(OCCC(=O)OCC(=O)Nc2ccc3c(c2)OCO3)cc1,-0.6%,-35.0%,.,-38.0%,-20.1%,44.7µM*
Clc1ccc(C2=C3CCCCn4c(-c5ccccc5)c[n+](c43)C2)cc1,-27.3%,?,79.4µM*,50.1µM*,1.7%,14.1µM*
Cc1c[n+](CC(=O)c2ccccc2)cs1,-3.0%[2.29 µM],-17.3%,9.1%,-3.7%,38.0%,14.7%[0.501 µM]
Cc1cc(C)n2nc(SCC(=O)N3CCN(c4ccc(F)cc4)CC3)nc2n1,-3.7%,-3.4%,.,4.5%,25.3%,-20.4%[59 µM]
COc1ccc(CC(=O)NNC(=O)c2cc(C)[nH]n2)cc1,.,?,-15.5%,-15.8%,14.8%,22.1%
Clc1ccc(OCc2nn3c(C4CCCCC4)nnc3s2)cc1,-2.9%,-25.4%,20µM*,-0.7%,-20.5%,8.91µM*
Cc1ccc(-c2csc(N3CCN(CCCn4c(C(F)(F)F)nc5ccccc54)CC3)n2)cc1,-8.7%,-34.3%,-1.6%,-38.1%,-4.5%,44.7µM*
C#CCOCCOCCOCCNc1nc(N2CCN(C(=O)[C@H](CCCCN)n3cc(CN)nn3)CC2)nc(N2CCN(C(=O)[C@H](CO)n3cc([C@@H](N)C(C)C)nn3)CC2)n1,-0.5%,-32.4%,.,.,46.5%,.
Cc1cccc(NC(=O)CN2C(=O)N/C(=C\c3ccccc3OCc3ccc(C(=O)O)cc3)C2=O)c1,.,?,2.0%,70.8µM*,?,-50.5%[59 µM]
CCNC(=S)NS(=O)(=O)c1ccc(CC)cc1,5.0%,25.1µM*,-26.7%,-4.2%,-3.3%,28.2µM*
Cc1ccccc1C(=O)NN1C(=O)CSC1=S,-9.7%,-13.7%,-23.4%,-2.0%,24.9%,-22.2%[59 µM]
SMILES,L3MBTL1 block,JMJD2A Tudor inh,Sfp PPTase inh,BAZ2B block,HP1b binding inh,G9a inh
C=CCN1C(=O)CN=C1Nc1cccc(C)c1,2.9%,-35.8%,-14.5%,?,51.2%,35.5µM*
O=C(Cc1c[nH]c2ccccc12)Nc1ccc(N2CCOCC2)cc1,-19.2%,?,-6.8%,?,-0.2%,22.4µM*
COc1cccc(OC)c1C(=O)N1CCN(Cc2ccccc2C)CC1,2.9%,-31.5%[11.4 µM],-28.1%,50.1µM*,?,31.6µM*
Clc1ccccc1-c1nc(N/N=C/c2cccnc2)c2ccccc2n1,-0.8%,-22.7%,15.0%,-5.5%,51.4%,45.1%[12.7 µM]
O=[N+]([O-])c1ccc(-c2cnc(SCc3ccccc3Cl)[nH]2)cc1,-24.9%,?,9.9%,31.6µM*,?,35.5µM*
Cc1ccc(NC(=O)CN2C(=O)CSc3ccc(S(=O)(=O)N4CCCC4)cc32)c(C)c1,.,-15.0%,.,?,15.3%,-23.7%[59 µM]
N=C1/C(=C/c2ccc(-c3cccc(C(=O)O)c3)o2)C(=O)N=C2SC=C(c3ccccc3)N12,.,22.4µM*,-52.8%,12.6µM*,?,39.8µM*
Cc1ccc2c(=O)c(C(=O)c3ccccc3)cn(CC(=O)Nc3ccc4c(c3)OCCO4)c2n1,.,-3.9%,.,2.7%[57.1 µM],18.7%,-2.2%[59 µM]
CC(C)(C)Nc1oc(-c2ccccc2)nc1-c1ccc(C(F)(F)F)cc1,.,.,-18.0%,.,.,.
CCCn1c(C)nc2c(NCc3ccccc3)nc(C)nc21,.,.,8.0%,.,.,.
